This is a sample that favours compounds with a hit; in the whole collection about 8% have one here.
FMDV inh – High Throughput Screening for Foot and Mouth Disease Virus Antivirals; FMDV antiviral cell-based qHTS; hit rate 1.2% among 410,000; Potency, µM (titrated, usually from 57.9 µM), without a hit: at the highest dose activity change, negative = inhibition, usual class: inhibitors; calls by dose curve; tested in HEK293T cells; note: read-out not given here; potency is the fitted concentration of half-maximal effect; % is set by controls: 0 for no effect and ±100 for the full control effect; nearly all actives have a fitted effect of over 45% in size
MARV entry inh – qHTS for inhibitors of binding or entry into cells for Marburg Virus | Marburg virus pseudotyped entry inhibition, cell reporter | Potency, µM (top dose mostly 37.8 µM), inactives show at the top dose activity change, negative = inhibition, most hits filed as inhibitors | hit rate 1.8% among 300,000 | AID 540276, 2011; calls by dose curve; tested in HEK293 cells; note: potency is the fitted concentration of half-maximal effect; % is set by controls: 0 for no effect and ±100 for the full control effect
HCMV antiviral – qHTS Assay for inhibitors of the human cytomegalovirus (HCMV); HFF cells, HCMV-luciferase reporter, 72 h; stronger effect = lower value; activity change, negative = inhibition, % at 57.5 µM; hit rate 4.5% among 410,000; in the data active = activity change below about -60%; inconclusive = no clear call, values can overlap the other calls; inactive = above about -39%; note: % is set by controls: 0 for no effect and ±100 for the full control effect
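Steps: HFFs plated, 16 h 37C; compounds added; HCMV-luciferase added to MOI 1 PFU/cell; 72 h 37C; OneGlo reagent, 5 min room temperature; luminescence read, normalized to controls.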
HCV inhibitor – qHTS Assay for Inhibitors of Hepatitis C Virus (HCV); Potency, µM (top dose mostly 41.8 µM), without a hit: top-dose activity change, negative = inhibition, usual class: inhibitors; Huh7.5.1 HCVcc-Cre infection, luciferase reporter, 44 h; AID 651820, 2012; hit rate 3.4% among 340,000; active = well fitted inhibition curve with a large enough effect; inconclusive = small, poorly fitted or top-dose-only effect, or another doubt; inactive = no such curve, though single readings can be large or run the other way; note: potency is the fitted concentration of half-maximal effect; % is set by controls: 0 for no effect and ±100 for the full control effect
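Infectious HCV cell culture screen: compound-treated cells (1,000/well, pre-plated 4 h) are infected with HCVcc-Cre at roughly 0.5 moi and grown 44 h. Infection is quantified by luciferase signal after 15 min substrate incubation at room temperature.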
Lassa entry inh – qHTS for Inhibitors of binding or entry into cells for Lassa Virus; Lassa virus pseudotype entry inhibition, cell reporter; hit rate 1.2% among 300,000; Potency, µM (titrated, usually from 37.9 µM), for the others: top-dose activity change, negative = inhibition, most hits filed as inhibitors; calls by dose curve; tested in HEK293 cells; note: potency is the fitted concentration of half-maximal effect; % is set by controls: 0 for no effect and ±100 for the full control effect; nearly all actives have a fitted effect of over 50% in size
SARS PLP yeast – qHTS of Yeast-based Assay for SARS-CoV PLP; S. cerevisiae expressing SARS-CoV PLpro, growth rescue; Potency, µM (doses to about 32.9 µM), for the others: top-dose activity, positive = growth rescue, usual class: activators; hit rate 0.19% among 330,000; AID 485353, 2010; calls by dose curve; note: potency is the fitted concentration of half-maximal effect; 0% is about no effect; nearly all actives have a fitted effect of over 55% in size
* hit, by the source's call; ? = inconclusive; / = not tested or not shown; [ ] = another dose, or the depositor's remark.

SMILES	FMDV inh	MARV entry inh	HCMV antiviral	HCV inhibitor	Lassa entry inh	SARS PLP yeast
O=C(Nc1cc([N+](=O)[O-])ccc1F)c1cccs1	-8.3%	?	-22.8	-2.5%	16.5%	-26.3%
COc1ccccc1NC(=O)N1CCC(c2nc3cc(C)c(C)cc3[nH]2)CC1	15.0%	?	-64.0*	?	?	-2.6%
O=C(Cn1ncc2c([nH]c3ccccc32)c1=O)Nc1cc(F)ccc1F	15.3%	/	-18.9	/	-10.5%[46.1 µM]	/
Cc1cccc(NCc2ccc(O)c3ncccc23)c1	-21.3%	?	-84.0*	7.08µM*	?	-0.9%
CC(C)Cc1ccc(C(C)C(=O)Nc2ccc(O)cc2)cc1 (centres undefined)	0.0%	/	-65.8*	-10.3%	/	-8.0%
Cc1cccc(NCc2nc3ccccc3n2CCOc2ccccc2C)c1	8.1%	?	-33.7	/	-22.8%[46.1 µM]	/
Cc1cccc(-c2noc(CN(C(=O)c3ccc(C)c(C)c3)C(C)C)n2)c1	?	-16.3%[46.1 µM]	-94.6*	/	?	/
O=C(c1ccc(COc2ccc(Br)cc2)o1)N1N=C(C(F)F)CC1(O)C(F)F (centres undefined)	25.1µM*	?	1.6	?	-56.2%	11.3%
O=C1CNC(=S)N1CCCn1ccnc1	-3.8%	/	0.5	25.9%	/	0.1%
CSc1ncccc1C(=O)NCC1Cc2cc(-c3cnccn3)cc(Cl)c2O1 (centres undefined)	11.8%	/	/	/	/	/
Cc1cccc(CC(=O)NC2CC(=O)N(c3ccccc3)C2)c1 (centres undefined)	-13.9%	/	-5.7	/	0.8%[46.1 µM]	/
CCCc1oc2ccc(NS(=O)(=O)c3ccc(OCC)cc3)cc2c1C(=O)OCC	33.4%	-23.4%[46.1 µM]	-65.4*	/	?	/
COc1ccc(Cl)cc1Nc1nc(N)c2ccccc2n1	8.6%	?	83.7	14.1µM*	-24.5%[46.1 µM]	1.0%
Cc1ccc2c(c1)c1n[nH]c(=S)nc1n2CCc1ccccc1	-29.5%	/	-92.7*	-6.3%	/	0.2%
O=C(Nc1cccc(Cl)c1)c1cnc2sc(N3CCCC3)nn2c1=O	?	/	-14.8	/	-8.6%[46.1 µM]	/
CC(CC(=O)Nc1ccc2c(c1)c(=O)n(C)n2Cc1ccc(Cl)cc1)C(F)(F)F (centres undefined)	-14.4%	/	-71.9*	/	/	/
CC(=O)NCCc1c[nH]c2ccccc12	-6.6%	6.6%	/	-0.4%	-9.6%	-0.9%
O=C(CSc1nnc(COc2ccc(Cl)cc2)o1)N1CCCC1	3.6%	?	16.8	-18.8%	?	1.8%
C[C@H](CO)N1C[C@H](C)[C@@H](CN(C)CC2CC2)Oc2c(NC(=O)C3CC3)cccc2C1=O	32.1%	/	6.1	25.0%[8.37 µM]	/	/
Cc1cc(Nc2cccc(O)c2)c2cccc(Br)c2n1	-23.4%	0.8%[46.1 µM]	-39.1	/	18.4%[46.1 µM]	/
Cc1cc(C(=O)N/N=C/c2cc(Br)ccc2OC(=O)c2ccccc2)n[nH]1	-8.3%	10µM*	102.7	?	?	3.8%
O=C(CCCN1C(=O)/C(=C/c2ccc(F)cc2)SC1=S)NC1CCS(=O)(=O)C1 (centres undefined)	2.4%	/	-72.3*	-7.0%	/	-0.7%
Cc1cc(N)c2ccccc2[n+]1CCCCCCCCCC[n+]1c(C)cc(N)c2ccccc21	?	10µM*	/	/	?	/
COc1ccc2[nH]c3c(c2c1)CCN1C(=O)C(CC(=O)NCc2ccco2)C[C@H](C(=O)N2CCCCC2)[C@@]31CCc1ccccc1 (some centres undefined)	-3.7%	0.3%	-33.6	0.562µM*	/	-10.8%
CC(=O)c1ccc(C(=O)N2CCc3c(cnc(C)c3CNC(=O)c3ccc4c(c3)OCO4)C2)s1	-7.2%	/	/	/	/	/
SMILES	FMDV inh	MARV entry inh	HCMV antiviral	HCV inhibitor	Lassa entry inh	SARS PLP yeast
CN(C)c1ccc(NC(=O)Nc2ccc3c(c2)c(=O)n(C)n3Cc2ccc(Cl)cc2)cc1	-22.6%	/	-88.1*	/	/	/
COc1ccc(C(=O)N2CCCC2(C#N)c2ccccc2)cc1[N+](=O)[O-] (centres undefined)	?	/	68.6	14.1µM*	/	0.3%
N#Cc1cccc(NC(=O)CNc2cccc(S(=O)(=O)N3CCCC3)c2)c1	1.8%	?	-26.3	2.51µM*	?	-1.3%
CC1(c2ccccc2)CC(C)(C)N(C(=O)C2CCCO2)c2ccccc21 (centres undefined)	/	18.3µM*	-27.9	?	-7.2%	-40.9%
CCCCN1CC(c2nc3ccccc3n2CCCCOc2ccc(C)c(C)c2)CC1=O (centres undefined)	?	-10.9%[46.1 µM]	-0.2	/	0.5%[46.1 µM]	/
O=c1cc(N2CCCC2)c2ccccc2o1	-7.1%	10.9%[46.1 µM]	-0.5	11.2µM*	-14.4%	0.6%
CCCSc1ncc(Cl)c(C(=O)N2CCN(c3ccc(OC)cc3)CC2)n1	-4.7%	21.9%[46.1 µM]	-35.6	/	-1.6%[46.1 µM]	/
COc1ccc(CNCc2cn(-c3cccc(F)c3)nc2-c2ccc(C)o2)cc1	-16.7%	/	-25.9	10µM*	/	-2.1%
CN(C)CCCNS(=O)(=O)c1ccc(NC2CCCCCC2)c([N+](=O)[O-])c1	-26.2%	?	-69.1*	5.62µM*	-1.7%[46.1 µM]	-0.9%
Cc1ccc2c(c1)c1c3n2CCN(CCC(=O)O)C3CCC1 (centres undefined)	0.1%	?	19.9	23.9%	23.0%	0.4%
O=C(NC(=O)c1ccccc1O)c1ccc2c(c1)CCO2	-13.4%	?	-9.8	-3.9%	11.2µM*	-5.0%
COc1ccccc1CNc1ncncc1-c1ccccc1OC	-2.7%	/	/	/	/	/
CC(NC(=O)/C=C/c1ccccc1)c1ccccc1 (centres undefined)	8.1%	?	-34.8	12.2%	?	-2.0%
COc1cccc(OC)c1OCc1cc(C2C3CCCC=C3C(C#N)=C(N)C2(C#N)C#N)c(C)cc1C (centres undefined)	?	?	-2.4	-13.2%	20µM*	2.2%
O=C1/C(=C/c2cccc(Br)c2)SC(=S)N1CCC(=O)N(CCO)c1ccccc1	-3.2%	/	-103.8*	-16.8%	/	1.6%
CCCCc1ccc(-n2nc3ccc(NC(=O)c4cc5ccccc5o4)cc3n2)cc1	25.1µM*	/	-81.6*	/	1.3%[46.1 µM]	/
Cc1ccccc1/C=C/c1nc2ccccc2c(=O)[nH]1	3.3%	?	67.4	-24.0%	?	-1.4%
Cc1ccc2[nH]c(C(=O)N/N=C/c3ccccc3C(=O)O)c(-c3ccccc3)c2c1	-14.6%	/	-18.7	3.5%	/	-0.8%
COc1cc(/C=C2\SC(=S)N(NC(=O)c3ccccc3O)C2=O)ccc1O	-24.7%	?	5.3	-15.2%	1.3%[46.1 µM]	-2.8%
CC(=O)N1CCc2c(sc3c2c(=O)n(-c2ccccc2)c(=O)n3CC(=O)c2ccc(Cl)cc2)C1	-22.7%	-29.9%[46.1 µM]	-3.6	/	/	/
COc1ccc(NC(=O)c2cc(C3CC3)nc3c2c(C)nn3-c2ccc(C)cc2)cc1OC	-23.8%	/	14.0	/	21.0%[46.1 µM]	/
COc1ccc(CCNC(=O)Cn2c([N+](=O)[O-])cnc2C)cc1OC	3.1%	2.5%[46.1 µM]	-21.0	8.4%	13.5%	-0.1%
Cc1ccc(CNC(=O)c2ccc3c(c2)nc2n3CCCC2)cc1	61.5%	/	-3.0	/	?	/
CC(=O)NCCNc1nc(NC(C)C)nc2cc(-c3ccccc3)sc12	-10.6%	/	-0.9	/	/	/

Assay outcomes: PubChem BioAssay, National Center for Advancing Translational Sciences (NCATS)
